# Experiments:
# Test in all cases: PBM binding z-score (relative to random genomic background probes); higher = stronger binding; sequences stand for … in GC…GCGATTGACAGCGTAGAATGAAGG
# [1] = test system: FXR:RXRa (NR concentration 270 nM, RXRa partner concentration 90 nM)
# In short: (§1)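 Ligand-free nuclear receptor dimers were bound for 1 h to custom Agilent 4×180K protein-binding microarrays. Detection used antibodies against each partner (one per run). Binding z-scores rest on regression-normalized fluorescence, with random background probes as the reference.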
# [2] = test system: LXRa:RXRa (NR concentration 270 nM, RXRa partner concentration 90 nM)
# In short: as §1
# [3] = test system: LXRa homodimer (NR concentration 270 nM)
# In short: as §1
# [4] = test system: LXRb:RXRa (NR concentration 270 nM, RXRa partner concentration 90 nM)
# In short: as §1
# [5] = test system: LXRb homodimer (NR concentration 270 nM)
# In short: as §1
# [6] = test system: PPARa:RXRa (NR concentration 270 nM, RXRa partner concentration 90 nM)
# In short: as §1
# [7] = test system: PPARg:RXRa (NR concentration 180 nM, RXRa partner concentration 90 nM)
# In short: as §1
# [8] = test system: PPARg:RXRa 270nM:90nM, anti-RXR (NR concentration 270 nM, RXRa partner concentration 90 nM)
# In short: as §1
# [9] = test system: PPARg:RXRa 30nM:10nM, anti-RXR (NR concentration 30 nM, RXRa partner concentration 10 nM)
# In short: as §1
# [10] = test system: PPARg:RXRa 90nM:30nM, anti-RXR (NR concentration 90 nM, RXRa partner concentration 30 nM)
# In short: as §1
# [11] = test system: PPARg:RXRa DBDmut IVT, anti-RXR (DBD mutation: RXRa K156A/R161A, NR concentration 270 nM, RXRa partner concentration 90 nM)
# In short: as §1
# [12] = test system: PPARg:RXRa IVT, anti-PPARg (NR concentration 270 nM, RXRa partner concentration 90 nM)
# In short: as §1
# [13] = test system: PPARg DBDmut:RXRa IVT, anti-PPARg (DBD mutation: PPARg1 K132A/R137A, NR concentration 270 nM, RXRa partner concentration 90 nM)
# In short: as §1
# [14] = test system: PPARg DBDmut IVT, anti-PPARg (DBD mutation: PPARg1 K132A/R137A, NR concentration 270 nM)
# In short: as §1
# [15] = test system: PPARg homodimer (NR concentration 180 nM)
# In short: as §1
# [16] = test system: PXR:RXRa (NR concentration 270 nM, RXRa partner concentration 90 nM)
# In short: as §1
# [17] = test system: PXR homodimer (NR concentration 270 nM)
# In short: as §1
# [18] = test system: RARa:RXR (NR concentration 270 nM, RXRa partner concentration 90 nM)
# In short: as §1
# [19] = test system: RARa homodimer (NR concentration 270 nM)
# In short: as §1
# [20] = test system: RARb:RXRa (NR concentration 270 nM, RXRa partner concentration 90 nM)
# In short: as §1
Sequence,PBM binding z-score [1],PBM binding z-score [2],PBM binding z-score [3],PBM binding z-score [4],PBM binding z-score [5],PBM binding z-score [6],PBM binding z-score [7],PBM binding z-score [8],PBM binding z-score [9],PBM binding z-score [10],PBM binding z-score [11],PBM binding z-score [12],PBM binding z-score [13],PBM binding z-score [14],PBM binding z-score [15],PBM binding z-score [16],PBM binding z-score [17],PBM binding z-score [18],PBM binding z-score [19],PBM binding z-score [20]
GATACAGGGTGAAGGCCAGAGTACGCGTATTGAT,-0.425,-0.357,-0.615,-0.42,-0.925,1.08,1.41,1.72,0.138,0.958,0.737,1.34,-0.37,-0.0968,-0.218,-0.324,-0.0784,-0.132,-0.36,0.882
ATATGTAGGTTACGTCCGGGTCATTCAGGCTATG,2.37,4.62,1.21,3.12,0.722,4.6,5.86,5.24,2.88,4.48,7.35,7.47,4.19,3.42,3.1,3.87,2.03,4.08,0.587,2.47
CCTTACGGGTCAGGGTTATAGCACGGGTGGTACG,3.45,2.22,-0.256,1.95,-0.0988,3.9,2.72,3.18,0.621,1.96,0.748,2.22,-0.0775,-0.847,1.81,2.25,-0.00485,3.06,0.308,3.41
AGTCAAAGTTCAGGACGAGGTACCGTAAAGCACG,3.73,3.6,1.07,1.66,0.243,3.21,4.19,4.86,1.63,3.51,-0.264,0.999,-0.0468,-0.427,0.643,2.17,0.824,2.02,0.582,4.34
ACTCGGAGGACAAATGTCAGAGCTACGCCAGTGA,-0.155,-0.111,-0.289,-0.522,-0.374,0.306,1.34,1.99,0.613,1.36,0.158,0.0513,0.143,-1.07,-0.0876,-0.536,-0.343,-0.444,-0.635,1.44
CAAACTAGGTCACGAAAGGGCAAAGTCGAATGAC,5.72,6.91,2.43,5.14,0.531,5.68,9.64,7.9,6.2,8.08,8.03,9.13,2.95,1.67,4.28,5.85,0.485,5.03,2.03,4.99
CCTACGGGGCCAAGGTCATTGATCAGTCAAAGCA,3.57,3.06,0.732,2.94,-0.542,3.79,2.83,3.73,1.3,2.88,0.0794,1.73,-1.66,-0.738,2.31,3.58,0.818,3.78,-0.181,3.57

# Reference: the supplement of paper PMC6555819
